An excerpt weighted towards active compounds, which were near 32% of everything screened.
CYP2C9 inhib – human CYP2C9 inhibition. P11712. CYP2C9 Supersomes, luciferin-H conversion, luminescence. inhibition, % at 5 µM. 20% of 96,000 active;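 active = blocking of liver enzyme CYP2C9 beyond about 50% at 5 µM, limit read from the data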
Target sequence (P11712 whole entry, looked up): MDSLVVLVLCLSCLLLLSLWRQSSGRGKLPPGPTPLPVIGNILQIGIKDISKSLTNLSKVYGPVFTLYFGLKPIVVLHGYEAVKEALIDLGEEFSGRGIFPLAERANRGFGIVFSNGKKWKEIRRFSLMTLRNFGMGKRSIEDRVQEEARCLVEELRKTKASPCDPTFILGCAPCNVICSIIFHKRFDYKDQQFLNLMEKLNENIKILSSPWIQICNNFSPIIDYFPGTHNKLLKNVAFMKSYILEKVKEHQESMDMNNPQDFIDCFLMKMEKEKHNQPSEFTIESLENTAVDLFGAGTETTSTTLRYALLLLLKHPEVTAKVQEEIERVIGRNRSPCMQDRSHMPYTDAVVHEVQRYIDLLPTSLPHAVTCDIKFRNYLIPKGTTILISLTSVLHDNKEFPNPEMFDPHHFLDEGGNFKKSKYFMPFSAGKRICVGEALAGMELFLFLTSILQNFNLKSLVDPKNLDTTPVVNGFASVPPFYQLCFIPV
CYP2C19 act – increases human CYP2C19 enzyme activity; activation factor at 5 µM; AID 1025; recombinant CYP2C19, luciferin-H EGE luminescence; hits give high values; 0 = fully inhibited enzyme, 1 = untreated enzyme; P33261; 96,000 tested, under 10 active;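 active = activation factor of at least 2 at 5 µM in the primary screen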;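 note: 0 = wells with 2.5 mM tranylcypromine and 1 = vehicle-only wells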
CYP2C9 act – activators of human CYP2C9. recombinant CYP2C9, luciferin-H conversion, luminescence; hits give high values; factor 1 = untreated enzyme, 0 = blocked. activation factor at 5 µM. 1.4% of 96,000 active;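 active = activation factor of 2 or more for CYP2C9 at a 5 µM dose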;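 note: 0 = sulfaphenazole-blocked wells and 1 = vehicle-only wells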
PostGolgi ctrl – growth of the yeast control strain, post-Golgi counter-screen; efflux-deficient yeast background strain, growth absorbance A615, 16 h; inhibition, % at 10 µM; 5% of 98,000 active; AID 738
PostGolgi yeast – growth inhibition of a yeast mutant, post-Golgi transport screen. inhibition, % at 10 µM. 0.9% of 98,000 active. AID 739. post-Golgi transport phenotypic cell assay;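 note: yeast cells grown in 1536-well plates; yeast grown about 18 h at 30C before absorbance read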
CYP2C19 inh – inhibitors of human CYP2C19 | AID 778 | P33261 | 21% of 96,000 active | CYP2C19 Supersomes, luciferin-H EGE luminescence, 30 min | inhibition, % at 5 µM;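 active = CYP2C19 inhibition above a set limit at 5 µM in the primary screen, cut at about 50% in these data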;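 note: plate controls were negative control wells for no effect and 2.5 mM tranylcypromine positive control for full effect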
The depositor's hits bear a star; . = not tested or not shown. Cut-off read from the data, not from the text of the source, unless noted: active = inhibition above about 30%; inactive = the rest.

SMILES | CYP2C9 inhib | CYP2C19 act | CYP2C9 act | PostGolgi ctrl | PostGolgi yeast | CYP2C19 inh
Cc1cc(C)c2cccc(NC(=S)NC(=O)c3ccccc3)c2n1 | -25.0 | 1.1 | 1.3 | -0.3 | 1.6 | -5.8
CC(C)(C)C(=O)Cn1c(=N)n(Cc2ccccc2)c2ccccc21 | . | . | . | 47.8* | 1.4 | .
CC(C(=O)N1CC2(C)CC1CC(C)(C)C2)N1C(=O)c2ccccc2C1=O (configuration not stated) | -0.7 | 0.9 | 1 | 11.1 | 3.3 | 12.6
CCOc1ccccc1CNC(=O)CCN1C(=O)COc2ccccc21 | -85.9 | 0.3 | 1.9 | 44.3* | 2.7 | 74.7*
CCOC(=O)C1CCCN(C(=O)/C=C/c2cccc([N+](=O)[O-])c2)C1 (configuration not stated) | -1.7 | 0.9 | 1 | 12.1 | 3.7 | 11.4
Cn1c(=O)c2c(nc(SCCN3CCCCC3)n2Cc2ccc(Cl)cc2)n(C)c1=O | 19.6 | 0.9 | 0.8 | 21.7 | 7.8 | 8.5
COc1ccccc1NC(=O)C1=C(C)N(c2ccccc2)C(=S)NC1c1cccc(C(F)(F)F)c1 (configuration not stated) | 96.4* | 0.1 | 0 | 29.1 | -1.4 | 92.5*
CCOc1ccccc1NC(=O)CSc1nnc(CNC(=O)COc2ccc(Cl)cc2)o1 | -98.3 | 0.8 | 2* | -4.7 | -3.5 | 22.5
CCCCSc1nnc(NC(=O)CCc2ccccc2)s1 | 56.4* | 0.8 | 0.4 | 18.8 | -1.9 | 21.0
Cc1cccc(Oc2ncnc3onc(C)c23)c1 | -8.5 | 0.8 | 1.1 | 22.1 | 3.4 | 22.6
COC(=O)c1c(C)oc2ccc(OC(=O)c3cccs3)cc12 | 85.1* | 1 | 0.1 | 2.7 | -11.7 | -0.9
CC1(C)Cc2c(c(-c3ccccc3)nc3[nH][nH]c(=O)c23)CO1 | 3.0 | 0.4 | 1 | 17.0 | 3.8 | 56.9*
Cc1ccc(N2C(=O)CC(Nc3ccccc3)C2=O)cc1 (configuration not stated) | 9.1 | 0.5 | 0.9 | -3.4 | 14.8 | 53.4*
CCN(CC)C(=O)CSc1nnc(CCNC(=O)OC(C)(C)C)o1 | -4.0 | 0.7 | 1 | 4.2 | 12.3 | 28.1
COc1ccc(S(=O)(=O)Nc2ccc(NC(C)=O)cc2)cc1OC | 67.3* | 0.1 | 0.3 | -6.5 | -2.0 | 95.0*
Cc1cccc(NC(=O)c2cccc3c2C(=O)c2ccccc2-3)c1 | -35.3 | 0.9 | 1.4 | 8.3 | 0.6 | 8.5
CC1(c2ccc3noc(-c4ccccc4)c3c2)OCCO1 | 44.7 | 0.5 | 0.6 | 5.8 | 3.4 | 50.3*
O=C(OCc1ccc(Cl)c(Cl)c1)c1cnccn1 | 6.5 | 0.4 | 0.9 | -10.4 | -8.5 | 60.9*
Cc1noc(C)c1CSc1nnc2scc(-c3ccccc3)n12 | 8.8 | 0.9 | 0.9 | 5.7 | -2.2 | 10.0
O=C(CSc1ccc2c(c1)OCCO2)NCCN1C(=O)CSC1=O | 19.0 | 0.6 | 0.8 | 3.6 | -2.5 | 44.5
COc1ccc(-c2noc(CCC(=O)NCCCN3CCC(C)CC3)n2)cc1 | 2.4 | 1 | 1 | -4.3 | 6.4 | -0.4
COC(=O)c1cc(NC(=O)Cc2ccccc2[N+](=O)[O-])cc(C(=O)OC)c1 | 79.0* | 1.1 | 0.2 | 4.6 | -4.5 | -6.1
CC(=O)c1nc2ccccc2n1S(=O)(=O)c1ccc(Cl)cc1 | 14.5 | 0.7 | 0.9 | 9.9 | -0.9 | 28.4
CCOc1ccc(-c2nc(CSCC(=O)NCc3ccco3)c(C)o2)cc1 | 75.9* | 0.3 | 0.2 | 24.0 | 7.8 | 67.2*
COC(=O)C1C(=O)C2=C(CC1C)NC(C)=C(C(=O)OC1CCCCC1)C2c1ccc(N(C)C)cc1 (configuration not stated) | . | . | . | 16.7 | 3.9 | .
SMILES | CYP2C9 inhib | CYP2C19 act | CYP2C9 act | PostGolgi ctrl | PostGolgi yeast | CYP2C19 inh
O=S(=O)(NCc1cccnc1)c1cccc2cccnc12 | -63.1 | 1.1 | 1.6 | -1.6 | 2.8 | -5.8
COc1ccc(C(=O)Nn2c(SCC(=O)NCC3CCCO3)nc3ccccc3c2=O)cc1 (configuration not stated) | 60.0* | 0.8 | 0.4 | 0.4 | 10.0 | 19.3
c1ccc2c(c1)oc1c(NCCCN3CCOCC3)ncnc12 | 30.2 | 0.8 | 0.7 | -6.4 | -0.2 | 23.0
CCCn1nc2cc(C(=O)NC3CCCc4ccccc43)ccc2c1OCC (configuration not stated) | -11.3 | 1 | 1.1 | 2.3 | -5.2 | 3.7
O=C(CSc1ncn[nH]1)Nc1ccccc1Sc1ccc(Cl)cc1 | 93.3* | 0 | 0.1 | 3.8 | -4.1 | 97.9*
O=C(Oc1cccnc1)c1ccc(Cl)cc1 | -12.7 | 1.1 | 1.1 | -8.4 | -3.3 | -5.2
CC1(C(=O)CSc2nc3ccccc3s2)CCC(=O)O1 (configuration not stated) | 2.6 | 0.8 | 1 | -0.3 | 6.4 | 22.0
O=C(Nc1cccnc1)c1ccc(Cl)c(S(=O)(=O)N2CCCCCC2)c1 | 85.4* | 0.1 | 0.1 | 3.5 | -2.3 | 87.8*
O=C(CN1CCCC1)N/N=C/c1ccc(-c2cccc(Cl)c2)o1 | -0.6 | 1.1 | 1 | 9.4 | 2.9 | -9.7
O=C1OCC2=C1C(c1ccc3c(c1)OCO3)Sc1ccccc1N2 (configuration not stated) | 69.5* | 0 | 0.3 | 23.6 | -3.6 | 95.9*
O=C1OCCC1Sc1ncnc2sccc12 (configuration not stated) | -28.8 | 1.1 | 1.3 | 9.4 | 2.1 | -6.6
CCOC(=O)CSc1nc2cc(C(=O)N3CCC(C(N)=O)CC3)ccc2c(=O)n1-c1ccccc1 | 58.6* | 0.7 | 0.4 | 5.5 | -6.8 | 25.6
CCS(=O)(=O)c1ccc2c(c1)N(S(=O)(=O)c1ccc(OC)cc1)CC(C(=O)O)O2 (configuration not stated) | . | . | . | 7.3 | -23.0 | .
O=C(NCc1cccs1)C1CCCN1S(=O)(=O)c1ccccc1F (configuration not stated) | 33.3 | 0.5 | 0.7 | 5.6 | 15.6 | 52.7*
C/C(=N\O)c1ccc2c3c([nH]c2c1)CCCC3 | 2.3 | 0.7 | 1 | 24.2 | 11.2 | 30.6
N#Cc1c(N)nc(SCC(=O)NCc2ccc3c(c2)OCO3)c(C#N)c1-c1cccs1 | 74.2* | 0.7 | 0.3 | 10.2 | 15.9 | 26.3
Cc1csc(NC(=O)CSc2nnc(-c3ccoc3C)o2)n1 | 12.0 | 0.9 | 0.9 | -10.7 | -8.4 | 12.3
CCc1nc2ccccc2c(C(=O)OCC(=O)NCc2ccco2)c1C | 47.0 | 0.4 | 0.5 | 0.1 | 4.2 | 55.8*
Cn1c(NCC(O)c2ccccc2)nc2c1c(=O)n(Cc1ccc(Cl)cc1)c(=O)n2C (configuration not stated) | 53.4* | 0.8 | 0.5 | 4.7 | -5.3 | 23.9
Cc1cc(C)nc(NC(=O)C(c2ccccc2)c2ccccc2)n1 | 70.7* | 0.8 | 0.3 | 6.0 | 3.4 | 20.7
CC(C)Cn1cnc2c(c1=O)c1nc3ccccc3nc1n2Cc1ccc2c(c1)OCO2 | 50.5* | 1 | 0.5 | 6.6 | -0.5 | -1.7
Cc1ccc(-c2csc3nnc(SCC(=O)Nc4cccc(C)n4)n23)cc1 | 53.2* | 0.4 | 0.5 | -5.8 | 34.7* | 57.3*
CCOC(=O)c1c(C)[nH]c(C(=O)COC(=O)C2CC(=O)N(Cc3ccccc3)C2)c1C (configuration not stated) | 42.4 | 0.6 | 0.6 | -16.1 | -10.1 | 42.1
